According to PubChem BioAssay (EPA / NIEHS):
Where “and” joins values, the source holds several entries; their conditions need not be identical. Equal values may be shown once. Records with an inconclusive call do not appear. Calls of active or inactive are those of the source. Rule for the calls: active = hit-call score of the fitted dose curve at least 0.9, where 1 is the maximum; inconclusive = response in the unintended direction; inactive = score below 0.9.

Legend:
[1] = TOX21_p53_BLA_p3_viability: Viability Assessment in the Tox21 HCT-116 p53 Agonism Beta-lactamase Assay, Phase 3 (AID 2283593);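 note: cells exposed to compound for 16 h before reading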
Method in brief: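 Cellular ATP was quantified by CellTiter-Glo luminescence, read after 30 min at room temperature. Beforehand, HCT116 cells (4000/well) received compound 5 h post-seeding, 217-fold diluted from DMSO, then incubated 16 h at 37C.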

[2] = target: Cellular tumor antigen p53 (Homo sapiens) (UniProt P04637); assay: TOX21_p53_BLA_p3_ratio: Tox21 HCT-116 p53 Agonism Beta-lactamase Assay, Ratio, Phase 3 (AID 2283596)
Method in brief: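 HCT116 p53-bla cells (4000/well) given compound in DMSO (217-fold dilution) after 5 h, incubated 16 h at 37C. CCF4-AM substrate 2 h at room temperature; 460/530 nm emission ratio, gain fitted against DMSO.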

[3] = TOX21_p53_BLA_p4_viability: Viability Assessment in the Tox21 HCT-116 p53 Agonism Beta-lactamase Assay, Phase 4 (AID 2283597);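 note: hits lower the luminescence signal meaning cytotoxicity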
Method in brief: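 HCT-116 p53-bla cells, 4000/well, dosed after 5 h attachment and incubated 16 h at 37 °C, 5% CO2. Viability from CellTiter-Glo ATP luminescence after 30 min at room temperature, taken after the beta-lactamase read; loss of signal indicates cytotoxicity.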

[4] = target: Cellular tumor antigen p53 (Homo sapiens) (UniProt P04637); assay: TOX21_p53_BLA_p5_ratio: Tox21 HCT-116 p53 Agonism Beta-lactamase Assay, Ratio, Phase 5 (AID 2283599)
Method in brief: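 Beta-lactamase reporter ratio (blue 460 nm over green 530 nm, 405 nm excitation) after 2 h CCF4-AM loading, in HCT-116 cells exposed 16 h at 37 C to compounds pinned at 217-fold dilution. Increases relative to DMSO baseline scored.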

[5] = TOX21_p53_BLA_p5_viability: Viability Assessment in the Tox21 HCT-116 p53 Agonism Beta-lactamase Assay, Phase 5 (AID 2283600)
Method in brief: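 HCT-116 p53 beta-lactamase reporter cells, 4000/well, were exposed to compound (pin transfer, 217-fold dilution) for 16 hours at 37C. Cellular ATP was read by CellTiter-Glo luminescence after 30 min at room temperature.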

[6] = target: Cellular tumor antigen p53 (Homo sapiens) (UniProt P04637); assay: TOX21_p53_BLA_p4_ratio: Tox21 HCT-116 p53 Agonism Beta-lactamase Assay, Ratio, Phase 4 (AID 2283601)
Method in brief: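 Signal is the blue/green (460nm/530nm) ratio of cleaved versus uncleaved CCF4-AM substrate, read after 2 h substrate loading. Cells were HCT116 carrying the p53-responsive beta-lactamase reporter, dosed 16 h at 37C, 5% CO2; CellTiter-Glo measured in parallel.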

Measured: AC50

Cellular tumor antigen p53 (Homo sapiens), sequence (P04637 whole entry, looked up): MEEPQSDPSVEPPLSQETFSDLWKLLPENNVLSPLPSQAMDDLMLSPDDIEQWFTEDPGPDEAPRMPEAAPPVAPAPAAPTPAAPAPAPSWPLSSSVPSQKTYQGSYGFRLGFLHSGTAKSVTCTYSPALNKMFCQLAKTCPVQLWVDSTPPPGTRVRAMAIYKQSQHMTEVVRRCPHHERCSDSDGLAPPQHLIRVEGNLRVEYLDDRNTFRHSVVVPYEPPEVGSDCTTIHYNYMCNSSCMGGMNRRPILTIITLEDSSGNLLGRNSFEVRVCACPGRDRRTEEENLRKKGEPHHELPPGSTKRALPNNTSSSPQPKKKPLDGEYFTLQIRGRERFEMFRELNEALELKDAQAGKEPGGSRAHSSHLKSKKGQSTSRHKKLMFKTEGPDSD

CC1(C)CCC[C@]2(C)[C@H]3CC(=O)O[C@]3(C)CC[C@@H]12
inactive: all assays above

CCc1cccc(C)c1N
inactive: all assays above

CCCCCCO
inactive: [1] | [2] | [3] | [5]

CCC[Si](OC)(OC)OC
not listed: [5]
inactive: all other assays above

CN(C)Cc1cc(CN(C)C)c(O)c(CN(C)C)c1
inactive: all assays above

CC(C)(C)NC(=O)[C@H]1CC[C@H]2[C@@H]3CC[C@H]4NC(=O)C=C[C@]4(C)[C@H]3CC[C@]12C
inactive: [1] | [2] | [3] | [5]

C[Si](C)(C)N[Si](C)(C)C
inactive: all assays above

Oc1ccc(/C=C/c2cc(O)cc(O)c2)cc1
inactive: all assays above

CCCCCCCCCCCCCC(=O)OC(C)C
inactive: all assays above

N=C1C=CC(=C(c2ccc(N)cc2)c2ccc(N)cc2)C=C1
inactive: [1] | [3] | [6]
active: [2] 60.4 µM | [4] 67.3 µM

O=C(Cl)c1ccc(C(=O)Cl)cc1
not listed: [5]
inactive: all other assays above

CCCCCCC=O
inactive: all assays above

C=CC(C)(CCC=C(C)C)OC(=O)C=Cc1ccccc1 (stereo unspecified)
inactive: [1] | [2] | [3] | [5]

C=C(C)[C@@H]1CC=C(C)CC1
not listed: [5]
inactive: all other assays above

CCCCC(=O)O
inactive: all assays above

C=CC(=O)OCCCCCCOC(=O)C=C
active: [2] 54.4 µM and 63.2 µM | [4] 42.4 µM and 63.2 µM
inactive: all other assays above

O=C(OCc1ccccc1)c1ccc(O)cc1
not listed: [6]
inactive: all other assays above
